From PubChem
Only some compounds are listed: those with a hit (about 2.5% of all), similar ones and a draw of the others.
Bim-Mcl-1 = inhibitors of Bim-Mcl-1 interaction, human. Bead-based flow cytometry, Bim peptide-Mcl-1 binding. actives 0.1% (n = 190,000). AID 1009. Q07820. inhibition, % at 10 µM; in the data active = inhibition above about 40%;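 note: 0% = no compound tracer wells and 100% = peptide blocker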
Target sequence (Q07820 whole entry, looked up): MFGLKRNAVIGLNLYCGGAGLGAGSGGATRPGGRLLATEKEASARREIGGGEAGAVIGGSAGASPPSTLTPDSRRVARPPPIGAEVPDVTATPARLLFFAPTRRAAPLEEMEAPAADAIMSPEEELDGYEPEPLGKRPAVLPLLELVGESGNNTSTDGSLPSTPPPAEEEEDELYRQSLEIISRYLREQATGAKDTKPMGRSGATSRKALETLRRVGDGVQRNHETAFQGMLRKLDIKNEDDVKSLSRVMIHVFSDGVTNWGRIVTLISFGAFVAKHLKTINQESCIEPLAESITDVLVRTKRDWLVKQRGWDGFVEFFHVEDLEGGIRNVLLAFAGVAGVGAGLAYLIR
Mcl1-Noxa inh = Mcl-1/Noxa interaction inhibition; actives 1.5% (n = 220,000); AID 1022; inhibition, % at 21.7 µM; TR-FRET Mcl-1/Noxa peptide binding, 2 h;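 active = compounds that cut the protein-peptide binding signal by more than 50% relative to plate controls in a single-dose test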;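 note: His-tagged Mcl-1 with rhodamine Noxa BH3 peptide and terbium anti-His antibody; 0% = Mcl-1 plus Noxa peptide wells and 100% = peptide-only wells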
MCL1 BIM primary = MCL1-BIM-BH3 interaction inhibition (human). actives 0.68% (n = 320,000). Q07820. GST-MCL1 / FITC-Bim-BH3 fluorescence polarization. inhibition, % at 10.9 µM;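 active = inhibition above the mean inhibition of all tested compounds plus 3 SD, set per campaign, cut at about 40% in these data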;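 note: 0% = DMSO wells and 100% = unlabeled Bim-BH3 peptide control; higher means more loss of mP so more displacement of Bim peptide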
Mcl1-Bid inh = disrupts binding of human Mcl-1 to Bid peptide | Q07820 | TR-FRET Mcl-1/Bid-Dy647 peptide binding, 1536-well | inhibition, % at 21.7 µM | actives 0.97% (n = 220,000);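 active = compounds that cut the binding signal by more than half at the single screening dose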;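 note: His-tagged Mcl-1 with europium anti-His antibody binding Bid BH3 peptide; 0% = Mcl-1 plus peptide wells and 100% = peptide-only wells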
14-3-3 Bad PPI = disrupts binding of bovine 14-3-3 zeta to phospho-Bad peptide; actives 0.71% (n = 220,000); inhibition, % at 21.7 µM; TR-FRET 14-3-3zeta/Dy647-pBad peptide displacement, 1 h; P63103; AID 781;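 active = inhibition above about 70%, limit read from the data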;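 note: 0% = full 14-3-3 plus peptide FRET controls and 100% = background without 14-3-3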
BCLXL inh confirm = Bcl-xL (human) inhibition, MCL1 counter-screen confirmation. shares compounds with MCL1 BIM primary. GST-Bcl-xL / FITC-Bim BH3 peptide FP binding. inhibition, % at 10.9 µM. actives 54% (n = 1,700);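 active = inhibition above a cutoff equal to the mean inhibition of all tested compounds plus 3 SD, cut at about 30% in these data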;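 note: 0% = DMSO wells and 100% = unlabeled Bim BH3 control peptide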
Target sequence (Q07817 whole entry, looked up): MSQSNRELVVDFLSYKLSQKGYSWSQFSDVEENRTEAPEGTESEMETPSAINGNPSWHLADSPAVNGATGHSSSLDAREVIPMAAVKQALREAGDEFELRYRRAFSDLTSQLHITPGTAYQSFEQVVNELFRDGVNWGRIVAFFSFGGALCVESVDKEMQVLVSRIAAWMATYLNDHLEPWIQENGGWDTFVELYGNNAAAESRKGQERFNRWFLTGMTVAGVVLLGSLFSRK
MCL1 BIM confirm = confirmation of human MCL1 and BIM-BH3 interaction inhibitors; inhibition, % at 10.9 µM; shares compounds with MCL1 BIM primary; actives 61% (n = 1,700); GST-MCL1 / FITC-Bim-BH3 fluorescence polarization;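 active = inhibition above the average of all tested compounds plus 3 SD, cut at about 40% in these data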;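 note: 0% = DMSO wells and 100% = unlabeled Bim-BH3 control peptide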
Active calls of the source: *; x = no result given; + = active, no number; [ ] = dose if it differs, or a comment.

SMILES	Bim-Mcl-1	Mcl1-Noxa inh	MCL1 BIM primary	Mcl1-Bid inh	14-3-3 Bad PPI	BCLXL inh confirm	MCL1 BIM confirm
COc1ccc([N+](=O)[O-])cc1NC(=O)CSc1ncccn1	-2	10	-5	6	2	x	x
COc1cc(OC)c(OC)cc1/C=C1/Cc2ccccc2C1=O	x	x	111*	x	x	85*	103*
N#CC1(C#N)COC23CCCCC2C1(C#N)C(=N)O3 (configuration not stated)	0	12	78*	-32	1	16	15
CCN(CC(=O)Nc1ccc(NC(C)=O)cc1)C(=O)C1CCCN(C(=O)c2ccc(Cl)cc2)C1 (configuration not stated)	x	x	-3	x	x	x	x
NN1C(=O)/C(=C\c2ccco2)SC1=S	x	20	55*	-39	2	16	35
CC1CN(c2ccc([N+](=O)[O-])c(NCCOc3ccccc3)c2)CCN1 (configuration not stated)	0	3	16	-9	-9	x	x
O=C(Cc1ccc(Br)cc1)N1CCN(c2ccccc2)CC1	-2	0	3	-15	-4	x	x
Cc1ccc(N2CCN(S(=O)(=O)c3ccc(-n4cnnn4)cc3)CC2)c(C)c1	x	x	-1	x	x	x	x
CN(C)S(=O)(=O)c1ccc(C(=O)Oc2coc(CSc3ncccn3)cc2=O)cc1	-1	-8	6	-28	-3	x	x
NC(=O)c1cc2ccc(O)cc2oc1=NCc1ccccc1	-3	2	151*	-11	3	170*	199*
O=C1C(Cl)=C(N2CCCCCC2)C(=O)N1c1ccc(Cl)cc1	x	x	-4	x	x	x	x
O=c1c2cccc3c2c(nn1CN1CCOCC1)-c1ccccc1-3	3	0	-3	-4	-7	x	x
Cc1cccc(OCC(O)CN2C(C)(C)CC(O)CC2(C)C)c1 (configuration not stated)	-1	-10	5	-15	12	x	x
C#CCn1c(=O)c2c(ncn2C)n(C)c1=O	x	x	3	x	x	x	x
Cc1ccc(C)c(OCC(=O)NCC2COc3ccccc3O2)c1 (configuration not stated)	x	x	-16	x	x	x	x
CCC(=O)Nc1ccc(C(=O)COC(=O)c2nc3nccc(C)n3n2)cc1	x	x	54*	x	x	1	52*
COc1ccc(CN2CC[C@H]3C=CCc4cccc(c43)C2)cc1	x	x	87*	x	x	19	16
CCOC(=O)C1=C(COC(=O)c2ccc3ccccc3c2O)NC(=O)NC1C (configuration not stated)	x	x	88*	x	x	25	24
CCNc1cccc2c1C(=O)N(C)C2=O	1	0	+	2	-3	167*	+
O=c1c2c(nc3cc(-c4ccccc4Cl)[nH]n13)CCS2	0	34	11	-32	-10	x	x
COc1ccc2ccc3c(c2c1)N=CC1(O3)N(C)c2ccccc2C1(C)C (configuration not stated)	-4	44	54*	-28	-3	62*	83*
C/C(=N\NC(=O)CCCNc1cccc(C)c1)c1ccncc1	0	-12	1	-45	-9	x	x
CCOc1ccc2noc3c2c1C(=O)c1ccccc1-3	0	43	174*	-6	11	146*	171*
O=C(CSc1nc(-c2ccccc2)cc(=O)[nH]1)N1CCOCC1	-5	23	48*	-1	-3	10	3
CCCCC1=CC2=C(c3ccco3)C(=O)C(C)(OC(=O)c3ccc(OC)cc3)C(=O)C2=CN1C1CCCCC1 (configuration not stated)	x	-8	52*	-112	-4	41*	59*
SMILES	Bim-Mcl-1	Mcl1-Noxa inh	MCL1 BIM primary	Mcl1-Bid inh	14-3-3 Bad PPI	BCLXL inh confirm	MCL1 BIM confirm
CCOc1cccc(C(=O)NC(=S)Nc2cccnc2)c1	-2	10	10	-55	-10	x	x
Cc1ccc(C(c2nnnn2C2CCCCC2)N2CCc3ccccc32)cc1 (configuration not stated)	0	22	7	-35	-11	x	x
Cc1ccc2cc(C#N)c(N3CCN(C(=O)c4cccs4)CC3)nc2c1	x	x	9	x	x	x	x
CC(C)=CCc1c(O)c(CC=C(C)C)c2c(c1O)-c1cc(O)c(O)cc1CC2	x	x	55*	x	x	41*	76*
COC(=O)C(=O)/C=C(\O)c1c(C)cc(C)cc1C	x	15	2	-9	-7	x	x
CCOC(=O)c1c(C)nc2ccc(Cl)cc2c1-c1ccccc1	-4	10	-5	7	-9	x	x
Fc1ccc(C2=CC(c3ccc(Br)o3)n3ncnc3N2)cc1 (configuration not stated)	-4	23	+	17	-4	125*	156*
C=CCNC(=O)/C(C#N)=C/c1ccccc1[N+](=O)[O-]	-8	18	51*	-3	4	26	22
CC1=NN(c2cccc(C(=O)O)c2)C(=O)/C1=C\C=C\c1ccco1	0	98*	81*	-16	27	30*	68*
Nc1ccccc1C(=O)/C=C/c1ccc2c(c1)OCO2	-2	-5	1	-3	13	x	x
Cc1ccccc1NC(=O)c1cc2ccccn2n1	x	-23	4	-46	3	x	x
Cc1ccccc1Nc1c(-c2ccncc2)nc2ccc(Cl)cn12	0	19	0	-31	-2	x	x
Cc1ccc(N2C(=O)C3C(C2=O)N2CCCN2C3c2ccccc2)cc1C (configuration not stated)	3	9	-2	-43	-2	x	x
COc1ccc(NC(=O)c2cc(-c3ccccc3)oc2C)cc1	-4	18	10	-19	-5	x	x
CNC(=O)c1c(N)sc2c1CCCCC2	-4	21	72*	4	6	44*	52*
O=C(CSc1nc(-c2ccccc2)nc2ccccc12)Nc1cccc(C(=O)O)c1	-1	10	2	6	-9	x	x
O=C(COc1coc(CN2CCc3ccccc3C2)cc1=O)Nc1cccc(F)c1	x	x	4	x	x	x	x
O=c1[nH]c(-[n+]2ccccc2)c(/C=N/NC([S-])=Nc2ccccc2)s1	x	13	183*	-13	-3	110*	127*
COc1ccccc1/C=c1\sc2nc(-c3ccco3)nn2c1=O	-2	74*	60*	-27	-3	24	52*
Cc1nnc(SCC(=O)Nc2ccc3c(c2)OCCO3)n1CC1CCCO1 (configuration not stated)	-1	5	2	-1	0	x	x
C=CCNC(=O)C(C#N)c1nc2ccccc2nc1N1CCCCCC1 (configuration not stated)	3	14	71*	-71	x	32*	32
COc1ccc2[nH]c(C(=O)Nc3ncc(C)cc3Br)cc2c1	x	-5	52*	-8	-4	4	1
COc1ccc2cc3c(N)nn(C(=O)c4ccccc4[N+](=O)[O-])c3nc2c1	0	27	4	-5	-9	x	x
Cc1ccc(N2CCN(c3ccc(NCc4nc5ccccc5n4C)cc3)CC2)cc1	-1	-24	90*	-64	-5	52*	48*
